# Source: PubChem BioAssay AID1030 (National Center for Advancing Translational Sciences (NCATS), 2008)
# “And” between values parts separate entries of the source, which are not always exact repeats. Equal values may be shown once. About 16,000 (7.3%) of roughly 220,000 compounds were called active. Entries that show only a call come without a potency. Inconclusive results (about 25%) are left out. Calls come from the whole dose curve; as a rule, active = well fitted inhibition curve with a large enough effect (not every such curve was filed as active); inconclusive = small, poorly fitted or top-dose-only effect, or another doubt; inactive = no such curve, though single readings can be large or run the other way. The sample as a whole holds a higher share of actives than the screen did. The source holds several records for some structures; these can differ, active in one and inactive in another.
# Biological target: Aldehyde dehydrogenase 1A1 (Homo sapiens) (UniProt P00352)
# Assay: qHTS Assay for Inhibitors of Aldehyde Dehydrogenase 1 (ALDH1A1)
# Details: Purified ALDH1A1, NADH fluorescence, propionaldehyde substrate; series mostly up to 75.3 µM
# Potency is the fitted concentration of half-maximal effect.
# Chain of Aldehyde dehydrogenase 1A1 (Homo sapiens) (P00352 whole entry, looked up): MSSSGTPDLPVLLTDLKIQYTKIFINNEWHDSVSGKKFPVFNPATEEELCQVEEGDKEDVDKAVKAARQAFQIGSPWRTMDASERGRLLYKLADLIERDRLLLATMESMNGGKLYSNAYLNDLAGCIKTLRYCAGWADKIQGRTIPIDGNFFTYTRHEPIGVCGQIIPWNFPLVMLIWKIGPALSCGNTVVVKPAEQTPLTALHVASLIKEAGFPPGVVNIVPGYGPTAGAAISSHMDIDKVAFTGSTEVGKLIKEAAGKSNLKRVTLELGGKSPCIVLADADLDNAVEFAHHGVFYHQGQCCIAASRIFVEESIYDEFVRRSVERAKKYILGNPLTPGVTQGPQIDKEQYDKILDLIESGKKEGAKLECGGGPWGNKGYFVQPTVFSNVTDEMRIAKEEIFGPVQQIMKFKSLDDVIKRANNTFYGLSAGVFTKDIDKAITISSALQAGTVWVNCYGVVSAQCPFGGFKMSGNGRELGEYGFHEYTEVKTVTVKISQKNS
row,Structure (SMILES),Potency
1,C/C=C(/C)C(=O)OC1Cc2c(ccc3ccc(=O)oc23)OC1(C)C (stereo not drawn),inactive
2,CCN(CC)C(=O)Cn1cc(S(=O)(=O)CC(=O)NCc2ccc3c(c2)OCO3)c2ccccc21,inactive
3,Fc1cccc(Cc2noc(CN3CCN(c4cnccn4)CC3)n2)c1,inactive
4,CCN(CC)C(=O)Oc1ccc(Br)cc1C(=O)Nc1ccc(F)c(Cl)c1,inactive
5,Cn1nccc1NC(=O)CC(CC(=O)O)c1ccccc1 (stereo not drawn),inactive
6,Cc1ccccc1NC(=O)NC1(C(=O)N2CCCC2)CCCCC1,inactive
7,CCOC(=O)c1c(C)[nH]c(C2=NNC(=NC(C)COC)SC2)c1C (stereo not drawn),10 µM (active)
8,Nc1nnc(SCC(=O)NC2CCCc3ccccc32)s1 (stereo not drawn),inactive
9,CCn1c2ccccc2c2cc(NC(=O)CNC)ccc21,25.1 µM (active)
10,Cc1cc(/C=N/NC(N)=O)c(C)n1C1CCCCC1,inactive
11,Cc1ccc(-c2nc3c(cnn3-c3ccccc3)c(=O)o2)cc1,inactive
12,C=CCn1c(CCc2ccc(OC(C)C)cc2)n[nH]c1=S,inactive
13,O=C(CSc1nc2ccccc2[nH]1)N/N=C/C=C\c1ccccc1[N+](=O)[O-],5.01 µM (active)
14,Brc1ccc2ncnc(NCc3cccnc3)c2c1,inactive
15,c1ccc2c(C[n+]3csc4ccccc43)cccc2c1,10 µM (active)
16,Cc1ccc(S(=O)(=O)N2CCC(C(=O)N[C@@H](C)C(=O)NCCc3ccccc3)CC2)cc1,inactive
17,O=C(CC1CCCCC1)NCc1ccc(F)cc1,inactive
18,N#Cc1cnn2cc(CCN3CCOCC3)c(-c3ccc(F)cc3)nc12,inactive
19,CCOc1ccc(S(=O)(=O)Nc2nc3cc(OC)ccc3s2)cc1,inactive
20,COc1ccc(-n2nc(C(=O)Nc3cc(OC)c(OC)c(OC)c3)c3ccccc3c2=O)c(OC)c1,inactive
21,CNC(=O)CSc1nnnn1-c1ccc(C)cc1C,inactive
22,CC(C)OC(=O)CN1C(=O)C(=O)c2ccccc21,0.0631 µM (active)
23,COc1ccc(-c2nc3cc([N+](=O)[O-])ccc3o2)cc1OC,inactive

row,Structure (SMILES),Potency
1,COc1ccc(CCNC(=O)C(=O)NCc2ccccc2C)cc1OC,inactive
2,CCn1c(=O)cc(SCC(=O)NCc2ccc3c(c2)OCO3)c2ccccc21,inactive
3,COc1ccc2c(c1)CCc1c(C(=O)N3CCCC3)noc1-2,10 µM (active)
4,COCc1cc(C(C)=O)ccc1OC,inactive
5,COc1cccc(Cn2c(=O)c(C)nc3cnc(Oc4ccccc4)nc32)c1,inactive
6,COc1cc(CN2CC(C)CC(C)C2)cc([N+](=O)[O-])c1O (stereo not drawn),inactive
7,CCOc1ccc(-n2cnnn2)cc1S(=O)(=O)N1CCC(C)CC1C (stereo not drawn),inactive
8,CC(=O)Oc1cccc(N2C(=O)C3CC=C(Cl)CC3C2=O)c1 (stereo not drawn),inactive
9,CC(C)NC(=S)N1CCN(S(C)(=O)=O)CC1,inactive
10,Clc1ccc2nc(CSc3ccccc3)cn2c1,inactive
11,CC(C)(C)NC(=O)CN1CCC(NC(=O)C23CC4CC(CC(C4)C2)C3)CC1,inactive
12,CC(=O)c1cc(C#N)c(SCC(=O)Nc2nccs2)nc1C,inactive
13,Cc1ccc(S(=O)(=O)N(C)c2ccc(OCC(=O)NC3=NCCS3)cc2)cc1,inactive
14,C/C=N/NC(=O)CCCC(=O)N/N=C/C,inactive
15,Cc1nc(-c2ccc(Cl)cc2)sc1C(=O)CBr,12.6 µM (active)
16,C/C=C1\C2C=C(C)CC1(N)c1ccc(=O)[nH]c1C2 (stereo not drawn),inactive
17,CCn1c(Cc2ccccc2)nnc1SCC(=O)Nc1ccccc1,inactive
18,CCN(CC(=O)Nc1ccc2c(c1)OCCO2)Cc1cc(=O)oc2cc(C)c(C)cc12,10 µM (active)
19,CCn1c(CSc2nc(C)cc(C)n2)nnc1SCC(N)=O,inactive
20,Cn1cc(/C=C/C(=O)N2CCCC(C(=O)c3ccc(C(F)(F)F)cc3)C2)cn1 (stereo not drawn),inactive
21,NS(=O)(=O)c1ccc(CCNC(=O)c2ccc(Cl)cc2[N+](=O)[O-])cc1,inactive
22,CCCOC(=O)c1[nH]c2c(c1C)C(=O)CC(c1cc(OC)c(OC)c(OC)c1)C2 (stereo not drawn),0.355 µM (active)
23,COc1ccc(CCn2nnnc2C(c2ccccc2)N2CCN(C)CC2)cc1OC (stereo not drawn),inactive

row,Structure (SMILES),Potency
1,CCc1ccc(N2CC(O)=C(c3nc4ccccc4c(=O)[nH]3)C2=N)cc1,inactive
2,O=C(OCc1ccc([N+](=O)[O-])cc1)c1ccccn1,inactive
3,CCCCN(CC)C(=O)c1ccc2c(c1)OCO2,inactive
4,O=C(COC(=O)CCCNC(=O)c1ccc(Cl)cc1)Nc1cc(Cl)ccc1Cl,inactive
5,NC(=O)c1ccc(N2CCOCC2)nc1,inactive
6,O=c1oc(/C=C/c2ccccc2)nc2ccccc12,inactive
7,CC1(C)CC(=O)C(C=NCc2cccnc2)=C(O)C1,inactive
8,CCOc1ccc(CN(Cc2ccco2)C(c2cccs2)c2nnnn2C(C)(C)C)cc1 (stereo not drawn),inactive
9,O=C(O)/C=C/C(=O)NNc1ccc([N+](=O)[O-])cc1,14.1 µM (active)
10,COCCN(C(=O)CCC(=O)Nc1nccs1)C(C(=O)NC(C)(C)C)c1ccc(Cl)cc1 (stereo not drawn),inactive
11,Cc1cccc(N2C(=O)C3C(c4ccccc4)OC4(C(=O)c5ccccc5C4=O)C3C2=O)c1 (stereo not drawn),inactive
12,N#C/C(=C\c1ccc(O)c(O)c1)C(=O)NCc1ccccc1,inactive
13,COc1cc(/C=C/CO)cc(OC)c1O[C@@H]1O[C@H](CO)[C@@H](O)[C@H](O)[C@H]1O,inactive
14,Cc1ccc(-n2nc(C)c(/C=N/NC(=O)c3cccs3)c2Cl)cc1,inactive
15,O=C(COC(=O)CCc1nc2ccccc2c(=O)[nH]1)Nc1ccc(N2CCOCC2)cc1,inactive
16,CC(CNC(=O)c1ccc(Br)o1)NC(=O)c1ccc(Br)o1 (stereo not drawn),28.2 µM (active)
17,Fc1ccccc1Cn1cnc(NC(=S)NCCc2ccccc2)n1,inactive
18,Cc1cc(C)n(CCNC(=O)CC2C(=O)NCCN2Cc2ccc(C)o2)n1 (stereo not drawn),inactive
19,C[C@@H](C(=O)Nc1ccc2ccccc2c1)[C@@H]1C[C@@]1(C)[C@@H](NC(=O)c1cccnc1)c1ccccc1,inactive and 22.4 µM (active)
20,COc1cc(/C=C2/C(=O)ON=C2C)ccc1OCc1ccccc1F,inactive
21,CCc1ccccc1N1CN(Cc2ccco2)CNC1=S,inactive
22,N#C/C(=C(\O)C(F)(F)F)c1nnc2n1CCCCC2,4.47 µM (active)
